Experimental data from PMC7862700, “An all-to-all approach to the identification of sequence-specific readers for epigenetic DNA modifications on cytosine”.

Legend:
Test in all cases: DAPPL (digital affinity profiling via proximity ligation, sequencing); 10 mM Tris-HCl pH 7.5, 50 mM NaCl, 1 mM DTT, 4% glycerol, room temperature, 30 min; GST-TFs on glutathione beads, 16-mer random dsDNA library, 0.1% formaldehyde crosslink after washing; high values mean tight binding
FEV = biological target: T1, FEV (Homo sapiens, UniProt Q99581 1-238); conditions: protein: recombinant; tags: N-terminal GST; dsDNA, one strand shown
T1 sequence: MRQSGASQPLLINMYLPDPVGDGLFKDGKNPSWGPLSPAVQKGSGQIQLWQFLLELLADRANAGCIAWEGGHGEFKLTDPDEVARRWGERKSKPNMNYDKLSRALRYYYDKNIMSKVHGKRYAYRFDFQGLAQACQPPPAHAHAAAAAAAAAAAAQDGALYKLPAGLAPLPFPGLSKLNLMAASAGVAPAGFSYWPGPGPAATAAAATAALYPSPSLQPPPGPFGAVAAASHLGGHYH
Summary of the method: (§1)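 Each value of binding signal is a hexamer's read frequency for a factor divided by the same hexamer's frequency in the tag-only sample. Barcoded, bead-captured GST fusions of human transcription factors made in yeast were pooled with that sample and incubated with 200 nmole of a random double-stranded 16-mer DNA library in Tris/NaCl/DTT/glycerol buffer at room temperature for 30 min. Washing, 0.1% formaldehyde crosslinking, proximity ligation, PCR and Illumina NextSeq500 sequencing followed.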

ETV5 = ETV5 (Homo sapiens, UniProt P41161 1-510); conditions: protein: recombinant; tags: N-terminal GST; dsDNA, one strand shown
Summary of the method: as §1

HSF1 = HSF1 (Homo sapiens, UniProt Q00613 1-529); conditions: protein: recombinant; tags: N-terminal GST; chain copies: 3; dsDNA, one strand shown
Summary of the method: as §1

SPIC = biological target: T2, SPIC (Homo sapiens, UniProt Q8N5J4 1-248); conditions: protein: recombinant; tags: N-terminal GST; dsDNA, one strand shown
T2 sequence: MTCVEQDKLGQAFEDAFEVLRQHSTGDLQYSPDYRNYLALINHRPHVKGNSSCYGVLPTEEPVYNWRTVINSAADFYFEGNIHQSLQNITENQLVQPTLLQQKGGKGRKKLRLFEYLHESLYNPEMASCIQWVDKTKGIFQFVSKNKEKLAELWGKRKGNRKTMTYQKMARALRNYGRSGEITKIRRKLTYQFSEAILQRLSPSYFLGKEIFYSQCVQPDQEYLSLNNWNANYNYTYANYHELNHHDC
Summary of the method: as §1

ELF4 = ELF4 (Homo sapiens, UniProt Q99607 1-663); conditions: protein: recombinant; tags: N-terminal GST; dsDNA, one strand shown
Summary of the method: as §1

ELK4 = biological target: T3, ELK4 (Homo sapiens, UniProt P28324-2 1-405); conditions: protein: recombinant; tags: N-terminal GST; dsDNA, one strand shown
T3 sequence: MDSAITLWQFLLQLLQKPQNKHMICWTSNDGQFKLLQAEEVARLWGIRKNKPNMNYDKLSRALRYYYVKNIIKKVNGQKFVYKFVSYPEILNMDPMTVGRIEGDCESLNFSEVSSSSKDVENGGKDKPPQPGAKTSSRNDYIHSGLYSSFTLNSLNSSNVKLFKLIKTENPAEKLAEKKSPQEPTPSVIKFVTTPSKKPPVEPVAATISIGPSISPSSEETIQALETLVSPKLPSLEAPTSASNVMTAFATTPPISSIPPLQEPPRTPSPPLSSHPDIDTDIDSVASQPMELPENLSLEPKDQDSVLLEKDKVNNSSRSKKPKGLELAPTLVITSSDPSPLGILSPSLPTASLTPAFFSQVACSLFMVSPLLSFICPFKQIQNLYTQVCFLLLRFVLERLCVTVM
Summary of the method: as §1

ETV2 = biological target: T4, ETV2 (Homo sapiens, UniProt O00321 1-342); conditions: protein: recombinant; tags: N-terminal GST; dsDNA, one strand shown
T4 sequence: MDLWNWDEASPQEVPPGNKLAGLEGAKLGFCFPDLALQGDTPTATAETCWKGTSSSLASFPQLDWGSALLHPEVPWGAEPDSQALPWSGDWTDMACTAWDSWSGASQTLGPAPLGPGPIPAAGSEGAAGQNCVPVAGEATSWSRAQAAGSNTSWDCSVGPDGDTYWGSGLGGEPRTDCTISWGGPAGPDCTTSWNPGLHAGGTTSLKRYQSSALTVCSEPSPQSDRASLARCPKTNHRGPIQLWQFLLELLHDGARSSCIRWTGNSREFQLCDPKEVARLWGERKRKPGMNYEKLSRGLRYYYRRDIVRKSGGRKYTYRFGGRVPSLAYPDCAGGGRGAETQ
Summary of the method: as §1

ELF3 = biological target: T5, ELF3 (Homo sapiens, UniProt P78545 1-371); conditions: protein: recombinant; tags: N-terminal GST; dsDNA, one strand shown
T5 sequence: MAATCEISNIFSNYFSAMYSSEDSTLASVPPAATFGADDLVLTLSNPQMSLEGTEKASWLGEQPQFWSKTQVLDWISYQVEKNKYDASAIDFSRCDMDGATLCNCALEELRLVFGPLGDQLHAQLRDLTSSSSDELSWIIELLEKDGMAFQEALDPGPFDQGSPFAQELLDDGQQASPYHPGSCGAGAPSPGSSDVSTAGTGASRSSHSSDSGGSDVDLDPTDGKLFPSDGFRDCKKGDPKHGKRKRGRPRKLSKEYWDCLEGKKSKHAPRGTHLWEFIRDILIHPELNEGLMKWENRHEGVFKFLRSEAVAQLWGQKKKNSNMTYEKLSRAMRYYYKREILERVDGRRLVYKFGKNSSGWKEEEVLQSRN
Summary of the method: as §1

CRX = CRX (Homo sapiens, UniProt O43186 1-299); conditions: protein: recombinant; tags: N-terminal GST; dsDNA, one strand shown
Summary of the method: as §1

ETV1 = ETV1 (Homo sapiens, UniProt P50549 1-477); conditions: protein: recombinant; tags: N-terminal GST; dsDNA, one strand shown
Summary of the method: as §1

ERF = biological target: T6, ERF (Homo sapiens, UniProt P50548 1-548); conditions: protein: recombinant; tags: N-terminal GST; dsDNA, one strand shown
T6 sequence: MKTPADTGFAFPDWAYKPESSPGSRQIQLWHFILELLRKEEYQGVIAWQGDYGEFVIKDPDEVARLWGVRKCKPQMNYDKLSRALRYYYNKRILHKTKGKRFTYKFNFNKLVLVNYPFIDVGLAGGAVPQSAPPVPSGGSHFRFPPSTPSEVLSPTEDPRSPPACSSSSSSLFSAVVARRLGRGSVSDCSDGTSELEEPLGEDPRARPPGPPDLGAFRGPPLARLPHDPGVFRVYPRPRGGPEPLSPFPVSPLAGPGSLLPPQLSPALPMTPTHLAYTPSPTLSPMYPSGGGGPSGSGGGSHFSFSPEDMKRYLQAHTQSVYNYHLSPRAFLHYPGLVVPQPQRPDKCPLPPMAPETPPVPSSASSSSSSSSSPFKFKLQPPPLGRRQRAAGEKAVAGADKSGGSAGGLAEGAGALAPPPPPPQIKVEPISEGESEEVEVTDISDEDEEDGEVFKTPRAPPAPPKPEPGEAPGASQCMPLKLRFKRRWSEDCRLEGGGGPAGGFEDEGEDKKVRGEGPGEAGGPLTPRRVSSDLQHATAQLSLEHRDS
Summary of the method: as §1

ETV3L = biological target: T7, ETV3L (Homo sapiens, UniProt Q6ZN32 1-361); conditions: protein: recombinant; tags: N-terminal GST; dsDNA, one strand shown
T7 sequence: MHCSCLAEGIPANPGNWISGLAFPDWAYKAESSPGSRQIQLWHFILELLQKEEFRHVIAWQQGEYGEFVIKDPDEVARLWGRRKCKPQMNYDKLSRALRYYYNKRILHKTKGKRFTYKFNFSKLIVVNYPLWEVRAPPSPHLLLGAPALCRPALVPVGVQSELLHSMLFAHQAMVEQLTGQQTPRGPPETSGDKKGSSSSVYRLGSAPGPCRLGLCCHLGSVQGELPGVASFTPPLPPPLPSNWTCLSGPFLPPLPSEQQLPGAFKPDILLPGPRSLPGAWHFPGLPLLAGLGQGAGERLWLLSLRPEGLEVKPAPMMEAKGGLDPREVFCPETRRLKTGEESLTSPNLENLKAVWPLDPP
Summary of the method: as §1

ETS2 = biological target: T8, ETS2 (Homo sapiens, UniProt P15036 1-469); conditions: protein: recombinant; tags: N-terminal GST; dsDNA, one strand shown
T8 sequence: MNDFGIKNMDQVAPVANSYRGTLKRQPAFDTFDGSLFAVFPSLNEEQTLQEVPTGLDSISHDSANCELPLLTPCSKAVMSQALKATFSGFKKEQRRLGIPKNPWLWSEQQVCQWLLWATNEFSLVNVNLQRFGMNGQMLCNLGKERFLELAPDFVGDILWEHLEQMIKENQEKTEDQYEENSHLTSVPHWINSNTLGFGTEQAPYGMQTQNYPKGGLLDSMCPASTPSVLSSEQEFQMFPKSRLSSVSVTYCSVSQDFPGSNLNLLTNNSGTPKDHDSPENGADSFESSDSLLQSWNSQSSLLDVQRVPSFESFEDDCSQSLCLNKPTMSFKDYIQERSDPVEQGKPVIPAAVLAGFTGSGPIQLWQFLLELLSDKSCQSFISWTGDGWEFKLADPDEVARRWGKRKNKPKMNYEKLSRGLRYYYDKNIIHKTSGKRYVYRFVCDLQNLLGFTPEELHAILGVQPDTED
Summary of the method: as §1

SPDEF = biological target: T9, SPDEF (Homo sapiens, UniProt O95238 1-335); conditions: protein: recombinant; tags: N-terminal GST; dsDNA, one strand shown
T9 sequence: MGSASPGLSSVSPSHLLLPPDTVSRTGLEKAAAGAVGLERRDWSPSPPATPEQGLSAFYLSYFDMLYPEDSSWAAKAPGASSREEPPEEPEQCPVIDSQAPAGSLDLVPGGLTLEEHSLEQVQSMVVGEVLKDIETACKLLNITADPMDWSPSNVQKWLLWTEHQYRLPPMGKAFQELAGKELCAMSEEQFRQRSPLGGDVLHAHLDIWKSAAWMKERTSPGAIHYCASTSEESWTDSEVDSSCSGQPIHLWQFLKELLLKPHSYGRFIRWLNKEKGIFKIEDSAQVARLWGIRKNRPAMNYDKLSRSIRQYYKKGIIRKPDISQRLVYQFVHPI
Summary of the method: as §1

ETV7 = biological target: T10, ETV7 (Homo sapiens, UniProt Q9Y603 1-341); conditions: protein: recombinant; tags: N-terminal GST; dsDNA, one strand shown
T10 sequence: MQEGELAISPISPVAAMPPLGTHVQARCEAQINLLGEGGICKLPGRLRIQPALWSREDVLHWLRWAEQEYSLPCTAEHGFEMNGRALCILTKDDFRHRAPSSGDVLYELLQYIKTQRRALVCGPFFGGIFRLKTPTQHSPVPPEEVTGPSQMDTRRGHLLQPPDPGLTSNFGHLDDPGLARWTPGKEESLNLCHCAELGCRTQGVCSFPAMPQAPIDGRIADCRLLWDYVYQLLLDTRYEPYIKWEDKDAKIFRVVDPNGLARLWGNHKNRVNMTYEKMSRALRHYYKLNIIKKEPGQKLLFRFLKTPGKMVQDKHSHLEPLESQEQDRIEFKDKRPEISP
Summary of the method: as §1

ELF5 = biological target: T11, ELF5 (Homo sapiens, UniProt Q9UKW6-2 1-255); conditions: protein: recombinant; tags: N-terminal GST; dsDNA, one strand shown
T11 sequence: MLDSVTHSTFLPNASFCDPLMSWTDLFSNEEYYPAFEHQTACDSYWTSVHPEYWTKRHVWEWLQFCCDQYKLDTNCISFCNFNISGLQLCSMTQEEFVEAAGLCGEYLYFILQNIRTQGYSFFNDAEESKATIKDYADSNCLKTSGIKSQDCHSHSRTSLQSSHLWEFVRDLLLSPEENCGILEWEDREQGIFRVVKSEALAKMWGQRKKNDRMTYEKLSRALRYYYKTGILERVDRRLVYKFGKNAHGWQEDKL
Summary of the method: as §1

ETV3 = biological target: T12, ETV3 (Homo sapiens, UniProt P41162-2 1-143); conditions: protein: recombinant; tags: N-terminal GST; dsDNA, one strand shown
T12 sequence: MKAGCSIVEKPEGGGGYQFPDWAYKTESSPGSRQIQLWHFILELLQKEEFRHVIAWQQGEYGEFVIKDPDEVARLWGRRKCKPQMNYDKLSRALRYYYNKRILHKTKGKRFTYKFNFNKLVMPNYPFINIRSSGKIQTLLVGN
Summary of the method: as §1

ETV6 = ETV6 (Homo sapiens, UniProt P41212 1-452); conditions: protein: recombinant; tags: N-terminal GST; dsDNA, one strand shown
Summary of the method: as §1

Sequence of ETV1 (P50549 whole entry): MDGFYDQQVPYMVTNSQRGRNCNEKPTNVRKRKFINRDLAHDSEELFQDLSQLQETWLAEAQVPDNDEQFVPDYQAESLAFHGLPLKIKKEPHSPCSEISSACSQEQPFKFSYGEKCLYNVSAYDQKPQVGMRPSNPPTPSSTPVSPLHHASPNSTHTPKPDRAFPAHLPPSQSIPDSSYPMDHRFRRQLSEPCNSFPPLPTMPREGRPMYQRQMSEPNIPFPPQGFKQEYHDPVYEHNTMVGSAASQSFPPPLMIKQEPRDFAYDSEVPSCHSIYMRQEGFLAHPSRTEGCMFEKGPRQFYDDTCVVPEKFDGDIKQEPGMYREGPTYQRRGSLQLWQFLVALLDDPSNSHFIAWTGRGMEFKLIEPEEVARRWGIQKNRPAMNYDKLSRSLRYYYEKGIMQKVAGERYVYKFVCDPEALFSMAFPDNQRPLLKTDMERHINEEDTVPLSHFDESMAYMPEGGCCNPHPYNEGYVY
Sequence of HSF1 (Q00613 whole entry): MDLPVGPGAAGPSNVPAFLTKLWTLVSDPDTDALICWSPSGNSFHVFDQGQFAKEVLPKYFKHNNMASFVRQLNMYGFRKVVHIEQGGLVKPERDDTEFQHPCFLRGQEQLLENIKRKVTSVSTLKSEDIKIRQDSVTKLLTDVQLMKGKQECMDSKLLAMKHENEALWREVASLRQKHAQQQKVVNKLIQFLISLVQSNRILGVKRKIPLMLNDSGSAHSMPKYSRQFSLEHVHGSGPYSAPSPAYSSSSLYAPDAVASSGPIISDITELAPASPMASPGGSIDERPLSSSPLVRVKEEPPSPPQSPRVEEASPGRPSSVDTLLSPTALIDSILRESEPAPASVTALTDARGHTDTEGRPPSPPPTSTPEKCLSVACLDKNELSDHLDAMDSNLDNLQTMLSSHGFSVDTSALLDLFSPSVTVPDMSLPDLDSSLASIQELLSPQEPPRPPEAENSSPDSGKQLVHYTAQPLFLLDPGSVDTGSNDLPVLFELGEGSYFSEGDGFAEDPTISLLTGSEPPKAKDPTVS
Sequence of ETV6 (P41212 whole entry): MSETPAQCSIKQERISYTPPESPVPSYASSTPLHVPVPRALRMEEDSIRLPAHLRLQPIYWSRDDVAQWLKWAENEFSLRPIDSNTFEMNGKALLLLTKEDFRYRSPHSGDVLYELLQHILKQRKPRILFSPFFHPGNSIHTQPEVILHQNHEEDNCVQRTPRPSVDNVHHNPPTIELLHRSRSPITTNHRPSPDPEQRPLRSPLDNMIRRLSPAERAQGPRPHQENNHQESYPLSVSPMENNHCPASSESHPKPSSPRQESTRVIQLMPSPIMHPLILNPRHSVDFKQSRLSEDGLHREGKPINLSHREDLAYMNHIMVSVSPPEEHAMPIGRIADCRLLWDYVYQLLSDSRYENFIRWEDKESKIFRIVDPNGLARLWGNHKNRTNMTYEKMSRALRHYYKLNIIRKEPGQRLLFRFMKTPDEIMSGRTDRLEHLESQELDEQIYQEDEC
Sequence of ETV5 (P41161 whole entry): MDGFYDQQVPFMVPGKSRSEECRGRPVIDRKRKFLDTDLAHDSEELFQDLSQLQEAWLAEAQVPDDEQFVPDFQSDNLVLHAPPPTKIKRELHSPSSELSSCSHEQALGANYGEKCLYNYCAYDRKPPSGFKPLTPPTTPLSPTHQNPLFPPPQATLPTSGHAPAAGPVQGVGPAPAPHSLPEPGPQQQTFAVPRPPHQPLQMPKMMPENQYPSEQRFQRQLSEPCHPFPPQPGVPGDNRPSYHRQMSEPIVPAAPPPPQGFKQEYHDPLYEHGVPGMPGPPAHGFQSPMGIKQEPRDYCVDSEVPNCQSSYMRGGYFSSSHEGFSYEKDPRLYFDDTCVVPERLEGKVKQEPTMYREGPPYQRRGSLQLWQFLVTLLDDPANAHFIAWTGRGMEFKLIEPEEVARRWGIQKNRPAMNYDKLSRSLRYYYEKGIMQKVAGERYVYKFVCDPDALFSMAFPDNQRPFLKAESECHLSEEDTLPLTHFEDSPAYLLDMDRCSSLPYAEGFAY
Sequence of ELF4 (Q99607 whole entry): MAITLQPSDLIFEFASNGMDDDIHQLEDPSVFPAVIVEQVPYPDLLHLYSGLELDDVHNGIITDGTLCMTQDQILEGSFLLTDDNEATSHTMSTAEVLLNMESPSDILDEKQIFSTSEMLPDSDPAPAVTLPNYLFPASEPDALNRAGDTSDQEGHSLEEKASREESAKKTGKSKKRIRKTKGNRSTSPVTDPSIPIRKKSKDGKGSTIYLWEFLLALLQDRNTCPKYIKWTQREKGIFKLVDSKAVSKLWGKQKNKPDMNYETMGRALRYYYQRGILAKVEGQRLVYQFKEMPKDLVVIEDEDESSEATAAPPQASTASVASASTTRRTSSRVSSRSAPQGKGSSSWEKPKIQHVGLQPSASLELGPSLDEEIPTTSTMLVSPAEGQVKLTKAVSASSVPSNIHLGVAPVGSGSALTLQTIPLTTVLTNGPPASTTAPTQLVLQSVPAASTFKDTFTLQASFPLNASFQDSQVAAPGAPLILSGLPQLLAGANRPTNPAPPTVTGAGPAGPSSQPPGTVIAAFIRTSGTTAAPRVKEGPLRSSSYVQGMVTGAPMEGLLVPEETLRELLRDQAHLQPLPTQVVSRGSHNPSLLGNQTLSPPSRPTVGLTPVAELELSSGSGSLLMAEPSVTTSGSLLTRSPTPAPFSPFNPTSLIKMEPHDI
Sequence of CRX (O43186 whole entry): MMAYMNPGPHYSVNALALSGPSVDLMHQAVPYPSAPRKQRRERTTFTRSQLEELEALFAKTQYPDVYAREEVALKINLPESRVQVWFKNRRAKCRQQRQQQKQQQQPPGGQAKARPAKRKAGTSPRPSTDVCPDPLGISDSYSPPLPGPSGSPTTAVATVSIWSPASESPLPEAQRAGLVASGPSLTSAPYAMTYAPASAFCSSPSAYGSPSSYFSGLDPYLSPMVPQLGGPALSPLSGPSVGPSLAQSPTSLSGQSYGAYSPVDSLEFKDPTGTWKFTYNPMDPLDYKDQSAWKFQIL

TCCAAT
binding signal (FEV): 1.21 fold enrichment (6-mer frequency, TF over GST control)
binding signal (ETV5): 1.17 fold enrichment (6-mer frequency, TF over GST control)
binding signal (HSF1): 1.23 fold enrichment (6-mer frequency, TF over GST control)
binding signal (SPIC): 1.17 fold enrichment (6-mer frequency, TF over GST control)
binding signal (ELF4): 1.21 fold enrichment (6-mer frequency, TF over GST control)
binding signal (ELK4): 1.12 fold enrichment (6-mer frequency, TF over GST control)
binding signal (ETV2): 1.24 fold enrichment (6-mer frequency, TF over GST control)
binding signal (ELF3): 1.11 fold enrichment (6-mer frequency, TF over GST control)
binding signal (CRX): 1.27 fold enrichment (6-mer frequency, TF over GST control)
binding signal (ETV1): 1.17 fold enrichment (6-mer frequency, TF over GST control)
binding signal (ERF): 1.13 fold enrichment (6-mer frequency, TF over GST control)
binding signal (ETV3L): 1.22 fold enrichment (6-mer frequency, TF over GST control)
binding signal (ETS2): 1.2 fold enrichment (6-mer frequency, TF over GST control)
binding signal (SPDEF): 1.2 fold enrichment (6-mer frequency, TF over GST control)
binding signal (ETV7): 1.33 fold enrichment (6-mer frequency, TF over GST control)
binding signal (ELF5): 1.15 fold enrichment (6-mer frequency, TF over GST control)
binding signal (ETV3): 1.2 fold enrichment (6-mer frequency, TF over GST control)
binding signal (ETV6): 1.22 fold enrichment (6-mer frequency, TF over GST control)
